According to PubChem BioAssay (NCATS):
Results filed as inconclusive are left out. Where a call stands in place of a potency, no number is given. Values without a mark were called inactive. Activity calls are given as the source filed them. The call rests on the fitted dose curve; in most records, active means well fitted curve in the direction sought with a large enough effect; inconclusive means small, poorly fitted or top-dose-only effect, or another doubt; inactive means no such curve, though single readings can be large; an effect the other way counts as inactive or inconclusive.

Columns and labels:
[1] = biological target: Calcium and integrin-binding protein 1 (Homo sapiens) (UniProt Q99828); assay: Primary qHTS for Identification of Calcium Integrin Binding Protein 1 (CIB1) Competitor (AID 1508620); further: potency means the concentration at half of the fitted maximal effect
Outline: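 CIB1-GST (1 uM final) and compound incubated 15 min at room temperature before adding FITC-alphaIIb peptide tracer (100 nM final). Competition for binding read by fluorescence polarization (ex 480, em 540) after another 15 min at room temperature.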

[2] = Counterscreen qHTS for small molecule stabilizers of the endoplasmic reticulum resident proteome: GLuc-NoTag assay (AID 1508627); further: potency means the concentration at half of the fitted maximal effect
Outline: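 Counterscreen line: SH-SY5Y-GLuc-NoTag cells, treated with compound 19 hr before a 4 hr, 100 nM thapsigargin calcium depletion. Secreted Gaussia luciferase in the medium was measured by luminescence after coelenterazine was added (0.07x final), with cells unlysed.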

[3] = Confirmatory qHTS for small molecule stabilizers of the endoplasmic reticulum resident proteome: Secreted ER Calcium Modulated Protein (SERCaMP) assay (AID 1508628); further: nearly all actives have a fitted effect of over 40% in size; further: potency means the concentration at half of the fitted maximal effect
Outline: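 Reporter secretion upon ER calcium depletion (100 nM thapsigargin, 4 h, 37C) is measured as medium luminescence with coelenterazine, after 16 h compound pretreatment of SH-SY5Y-GLuc-SERCaMP cells; primary at three concentrations up to 38.3 uM, follow-up at 11 (up to 76.6 uM).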

[4] = Cell Viability qHTS for small molecule stabilizers of the endoplasmic reticulum resident proteome (AID 1508629); conditions: cell viability counter-screen, 100 nM thapsigargin for final 4 h;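 further: human SH-SY5Y neuroblastoma cells carrying the GLuc-SERCaMP reporter; compound exposure about 46 h in total before the viability read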

Chain of Calcium and integrin-binding protein 1 (Homo sapiens) (Q99828 whole entry, looked up): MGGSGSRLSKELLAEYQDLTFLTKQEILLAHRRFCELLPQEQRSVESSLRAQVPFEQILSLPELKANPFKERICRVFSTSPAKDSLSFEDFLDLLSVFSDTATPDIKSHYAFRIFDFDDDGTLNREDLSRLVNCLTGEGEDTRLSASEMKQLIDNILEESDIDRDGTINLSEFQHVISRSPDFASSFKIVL

OC[C@H]1O[C@@H](Oc2ccc(O)cc2)[C@H](O)[C@@H](O)[C@H]1O
Potency [1]: inactive

COc1cc2c(cc1OC)[C@@H]1Cc3ccc(OC)c(OC)c3CN1CC2
Potency [1]: inactive

O=C(Nc1ccc(OC(F)(F)F)cc1)c1sccc1NCc1ccnc2ccccc12
Potency [1]: inactive

Cc1ccc2c(=O)c3cccc(CC(=O)O)c3oc2c1C
Potency [1]: inactive

c1ccc(-c2oc3ncnc(NC[C@@H]4CCCO4)c3c2-c2ccccc2)cc1
Potency [1]: inactive

Cc1ccc(C2=Nc3ccc(Cl)cc3OC2)cc1
Potency [1]: inactive

CN[C@@H]1[C@@H](O)[C@@H](O[C@@H]2[C@@H](O)[C@H](O[C@H]3O[C@H](CN)[C@@H](O)[C@H](O)[C@@H]3O)[C@@H](N)C[C@@H]2NC(=O)[C@@H](O)CN)OC[C@]1(C)O
Potency [1]: inactive

O=[N+]([O-])c1ccc(Nc2ccccc2-c2ccccc2)c2nonc12
Potency [1]: inactive

N#CC1(c2cccc(C(=O)Nc3cc(Oc4ccc5nc(NC(=O)C6CC6)sc5n4)ccc3F)c2Cl)CC1
Potency [1]: inactive

O=C(CC12CC3CC(CC(C3)C1)C2)Nc1cccc2nc(NCCNCCO)ccc12
Potency [1]: inactive

CC[C@H](CC#N)OC(=O)N[C@@H](C)c1cccc(NC(=O)Nc2ccc(-c3cnco3)c(OC)c2)c1
Potency [1]: inactive

CC(C)n1c(C=C[C@H](O)C[C@H](O)CC(=O)O)c(-c2ccc(F)cc2)c2ccccc21
Potency [1]: inactive

NS(=O)(=O)c1cc(Cl)c(Cl)c(S(N)(=O)=O)c1
Potency [1]: inactive | Potency [2]: inactive | Potency [3]: inactive | max response [4]: 21%

O=C1C(c2c(O)[nH]c3ccccc23)=Nc2ccccc21
Potency [1]: inactive

CC(C)C[C@H](NC(=O)c1cc2ccccc2s1)C(=O)N1CCN(C(=O)[C@H](CO)NS(=O)(=O)c2ccc(Cl)cc2Cl)CC1
Potency [1]: inactive | Potency [2]: 44.7 µM (active) | Potency [3]: 15.8 µM (active)

Cc1cc2nc3c(=O)[nH]c(=O)nc-3n(CC(O)C(O)C(O)CO)c2cc1C (centres undefined)
Potency [1]: 6.81 µM (active) | Potency [2]: inactive

CCC=CC[C@H]1C(=O)CC[C@@H]1CC(=O)OC
Potency [1]: inactive

CN(C)CC[C@H](CSc1ccccc1)Nc1ccc(S(=O)(=O)NC(=O)c2ccc(N3CCN(Cc4ccccc4-c4ccc(Cl)cc4)CC3)cc2)cc1[N+](=O)[O-]
Potency [1]: inactive

CN(C)CCOc1ccc(C(=C(CCCl)c2ccccc2)c2ccccc2)cc1
Potency [1]: inactive

CN(C)CCOc1cc(-c2cn[nH]c2)ccc1NC(=O)C1COc2ccccc2O1 (centres undefined)
Potency [1]: inactive

Cc1cccc(-c2[nH]c(C(C)(C)C)nc2-c2ccc3c(c2)OCO3)n1
Potency [1]: inactive

C[C@H](CCC(=O)O)[C@H]1CC[C@H]2[C@H]3[C@@H](CC[C@]12C)[C@@]1(C)CC[C@@H](O)C[C@H]1C[C@@H]3O
Potency [1]: inactive

CN1[C@H]2CC[C@H]1CC(OC(=O)c1c[nH]c3ccccc13)C2 (some centres undefined)
Potency [1]: inactive

Cc1nn(Cc2ccccc2Cl)c(C)c1CN(C)CC(O)COc1ccc(Cl)cc1 (centres undefined)
Potency [1]: inactive

Cn1c(=O)c(-c2c(Cl)cccc2Cl)cc2cnc(Nc3cccc(C(=O)O)c3)nc21
Potency [1]: inactive

Cc1ccc(C(=O)N(CCCN)[C@@H](c2nc3cc(Cl)ccc3c(=O)n2Cc2ccccc2)C(C)C)cc1
Potency [1]: inactive

Cc1cc(C(C)Nc2ccccc2)c2nc(N3CCOCC3)cc(=O)n2c1 (centres undefined)
Potency [1]: inactive

COc1ccc(-c2oc3c(CC=C(C)C)c(O)cc(O)c3c(=O)c2O)cc1
Potency [1]: inactive

CN1C(=O)C(Cc2c[nH]c3ccccc23)NC1=S (centres undefined)
Potency [1]: inactive

COc1ccc(CCN(C)CCCOc2ccc(S(=O)(=O)c3[nH]c4ccccc4c3C(C)C)cc2)cc1OC
Potency [1]: inactive

COc1c(C)c2c(c(O)c1CC=C(C)CCC(=O)O)C(=O)OC2
Potency [1]: inactive

CN(C(Cc1ccc(OS(=O)(=O)c2cccc3cnccc23)cc1)C(=O)N1CCN(c2ccccc2)CC1)S(=O)(=O)c1cccc2cnccc12 (centres undefined)
Potency [1]: inactive | Potency [3]: inactive

CC(C)(F)C[C@H](N[C@@H](c1ccc(-c2ccc(S(C)(=O)=O)cc2)cc1)C(F)(F)F)C(=O)NC1(C#N)CC1
Potency [1]: inactive

COc1c(C)c2c(c(O)c1CC=C(C)CCC(=O)OCCN1CCOCC1)C(=O)OC2
Potency [1]: inactive

O=C(Nc1cccc(C(F)(F)F)c1)Nc1cc(S(=O)(=O)NC2CC2)ccc1-c1ccsc1
Potency [1]: inactive

COc1cccc(OC)c1-c1cc(C(=O)NC2(C(=O)O)C3CC4CC(C3)CC2C4)nn1-c1ccnc2cc(Cl)ccc12 (centres undefined)
Potency [1]: inactive

CCOC(=O)N1CCN([N+]([O-])=NOc2cc(ON=[N+]([O-])N3CCN(C(=O)OCC)CC3)c([N+](=O)[O-])cc2[N+](=O)[O-])CC1
Potency [1]: inactive
